# Test results as given in PubChem BioAssay (NCI).
# The panel holds about 83,000 compounds, 20% with a hit somewhere; the sample as a whole holds those more often.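 Cells were grown in 96-well plates and exposed to the test compound at a single concentration for 48 hours; results are reported as percent growth, with values below 10 considered active.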 Values without a mark were called inactive. Active and inactive are the calls of the source.
# Tested on: MDA-MB-468 breast
# Experiment: NCI-60 one-dose screen, 48 h (100 = growth as untreated, 0 = no growth, -100 = all killed)
# Settings: 10 µM unless noted
row,SMILES,growth
1,Cc1cccc(-n2c(C)nc3ccc(NC(=O)NCCCl)cc3c2=O)c1,92.7%
2,C[C@]1(O)CC(=O)[C@]2(O)C3=C(C=C[C@]2(O)C1)C(=O)c1c(O)cccc1C3=O,-57.5% (active)
3,COc1ccc(C2CC(c3ccc(OC)cc3OC)=NN2c2ccc(S(N)(=O)=O)cc2)cc1 (stereo not given),64.8%
4,COc1cccc(-c2cc(-c3cccc(NS(C)(=O)=O)c3)nc(N)c2C#N)c1O,2.89% (active)
5,CC(=O)CCSc1ccc(OC(C)=O)cc1,101%
6,CN1CCN(c2nc(NCCCNc3ccnc4cc(Cl)ccc34)c3ccccc3n2)CC1,54.6%
7,CC1(C)CCC(C)(C)NC(=S)N1,103%
8,COc1cccc(CNc2c3ccccc3nc3ccccc23)c1,13.6%
9,COc1cc(-c2c(C#N)c(N)n3c(nc4ccccc43)c2C#N)cc(Br)c1OC,36.5%
10,C=C1C(=O)O[C@H]2[C@H]1CC/C(COC(=O)NCc1c[nH]c3ccc(OC)cc13)=C\CC[C@@]1(C)O[C@@H]21,-27.8% (active)
11,CCCCN(CCCC)c1ccc(C(=N)c2ccc(N(CCCC)CCCC)cc2)cc1,-92.9% (active)
12,CCN(CCCNc1cc2c(c(N)c1S(=O)(=O)O)C(=O)c1ccccc1C2=O)c1ccccc1,89%
13,O=C(NNc1nc2cc(F)c(F)cc2n2c(CN3CC4CNCC4C3)ccc12)c1ncccn1 (stereo not given),-10.6% (active)
14,Oc1cccc(-c2nc3sccn3c2-c2ccncn2)c1,83%
15,NC[C@@](O)(c1ccc(Cl)cc1)c1ccc(-c2cn[nH]c2)cc1,-40.9% (active)
